# According to the supplement of paper PMC13380429:
# Columns and labels:
# [1] = system: Vero E6 infected with SARS-CoV-2; assay: morphology score (similarity to uninfected cells); higher = more like uninfected cells; conditions: 24 h
# [2] = system: Vero E6 infected with SARS-CoV-2; assay: SARS-CoV-2 infection rate relative to infected DMSO; higher = more infection, active = 60 or less; conditions: 24 h
structure (smiles),measurement,setting,value
CCOC(=O)[C@]12CC1/C(=N\O)c1ccccc1O2 (stereo partly specified) (10 µM),morphology score,[1],0.224
same,SARS-CoV-2 infection rate,[2],90.5% (inactive)
Cc1csc(S(=O)(=O)N(CC(C)C)c2cc3c(cc2OCc2ccc(C(=O)O)cc2)CCC3)n1 (10 µM),morphology score,[1],-0.0439
same,SARS-CoV-2 infection rate,[2],107% (inactive)
OC[C@H]1O[C@@H](Oc2ccc(O)cc2)[C@H](O)[C@@H](O)[C@@H]1O [arbutin] (10 µM),morphology score,[1],0.104
same,SARS-CoV-2 infection rate,[2],104% (inactive)
O=C(O)c1ccccc1Nc1cc(Cl)ccc1C(=O)O [lobenzarit] (10 µM),morphology score,[1],0.04
same,SARS-CoV-2 infection rate,[2],113% (inactive)
Cc1cc(-c2nc(-c3ccc(OC(F)(F)F)cc3)no2)nn1Cc1ccnc(N2CCN(C3CC3)CC2)c1 (10 µM),morphology score,[1],0.0825
same,SARS-CoV-2 infection rate,[2],98.5% (inactive)
CC(=O)N[C@H](Cc1ccc2ccccc2c1)C(=O)N[C@H](Cc1ccc(Cl)cc1)C(=O)N[C@H](Cc1cccnc1)C(=O)N[C@@H](CO)C(=O)N[C@@H](Cc1ccc(NC(=O)[C@@H]2CC(=O)NC(=O)N2)cc1)C(=O)N[C@H](Cc1ccc(NC(N)=O)cc1)C(=O)N[C@@H](CC(C)C)C(=O)N[C@@H](CCCCNC(C)C)C(=O)N1CCC[C@H]1C(=O)N[C@H](C)C(N)=O [degarelix] (10 µM),morphology score,[1],-0.277
same,SARS-CoV-2 infection rate,[2],115% (inactive)
O=C(NC1CCC1)c1ccc(C#Cc2cccc(F)c2)nc1 (10 µM),morphology score,[1],0.0178
same,SARS-CoV-2 infection rate,[2],99% (inactive)
CC1(C)S[C@@H]2[C@H](NC(=O)[C@H](C(=O)O)c3ccsc3)C(=O)N2[C@H]1C(=O)O [ticarcillin] (10 µM),morphology score,[1],-0.0272
same,SARS-CoV-2 infection rate,[2],97.5% (inactive)
CN1CCN(C2CCN(C(=O)Nc3cc(Oc4ccc(NC(=O)C5(C(=O)Nc6ccc(F)cc6)CC5)c(F)c4)ccn3)CC2)CC1 [golvatinib] (0.833333 µM),morphology score,[1],0.0621
same,SARS-CoV-2 infection rate,[2],104% (inactive)
C=CC(=O)O [acrylate] (10 µM),morphology score,[1],-0.0871
same,SARS-CoV-2 infection rate,[2],109% (inactive)
C=C(c1ccc(C(=O)O)cc1)c1cc2c(cc1C)C(C)(C)CCC2(C)C [bexarotene] (10 µM),morphology score,[1],0.18
same,SARS-CoV-2 infection rate,[2],108% (inactive)
C[C@@H](N)c1ccc(C(=O)Nc2ccnc3[nH]ccc23)cc1 (10 µM),morphology score,[1],-0.104
same,SARS-CoV-2 infection rate,[2],112% (inactive)
Cc1cn2c(N)c(Cl)cc(C(=O)NCC3CCN(CC(C)C)CC3)c2n1 (10 µM),morphology score,[1],0.221
same,SARS-CoV-2 infection rate,[2],103% (inactive)
CC(N)C12CC3CC(CC(C3)C1)C2 (stereo unspecified) [rimantadine] (10 µM),morphology score,[1],0.136
same,SARS-CoV-2 infection rate,[2],102% (inactive)
CC(=O)N1CCC[C@H]1C(=O)N[C@@H](Cc1cnc[nH]1)C(=O)N[C@@H](CO)C(=O)N[C@@H](CS)C(=O)N[C@@H](CC(N)=O)C(N)=O (10 µM),morphology score,[1],0.0957
same,SARS-CoV-2 infection rate,[2],93% (inactive)
c1ccc2c(Oc3nc(Nc4ccc(N5CCOCC5)cc4)c4ncn(C5CCCCC5)c4n3)cccc2c1 [purmorphamine] (10 µM),morphology score,[1],-0.227
same,SARS-CoV-2 infection rate,[2],113% (inactive)
O=C(O)C(Cl)Cl [dichloroacetate] (10 µM),morphology score,[1],0.236
same,SARS-CoV-2 infection rate,[2],88.5% (inactive)
CN/C(=N\S(=O)(=O)c1ccc(Cl)cc1)N1C[C@H](c2ccccc2)C(c2ccc(Cl)cc2)=N1 (racemic) (10 µM),morphology score,[1],-0.133
same,SARS-CoV-2 infection rate,[2],114% (inactive)
COc1ccc(CC(C)NCC(O)c2ccc(O)c(NC=O)c2)cc1 (stereo unspecified) [formoterol] (10 µM),morphology score,[1],0.0444
same,SARS-CoV-2 infection rate,[2],100% (inactive)
O=c1c(O)c(-c2ccc(O)cc2)oc2cc(O)cc(O)c12 [kaempferol] (10 µM),morphology score,[1],0.215
same,SARS-CoV-2 infection rate,[2],108% (inactive)
O=C(Nc1cc(Oc2cc(F)c(NC(=O)C3(C(=O)Nc4ccc(F)cc4)CC3)cc2F)ccn1)C1CC1 [altiratinib] (10 µM),morphology score,[1],0.122
same,SARS-CoV-2 infection rate,[2],88.5% (inactive)
CNC(=O)ON(C(C)=O)C(=O)NC [caracemide] (10 µM),morphology score,[1],0.0974
same,SARS-CoV-2 infection rate,[2],104% (inactive)
C#C[C@]1(O)CC[C@H]2[C@@H]3CCc4cc(O)ccc4[C@H]3CC[C@@]21C (10 µM),morphology score,[1],0.128
same,SARS-CoV-2 infection rate,[2],102% (inactive)
CC(C)[C@H](CO)Nc1nc(Nc2ccc(C(=O)O)c(Cl)c2)c2ncn(C(C)C)c2n1 [purvalanol-B] (10 µM),morphology score,[1],-0.00736
same,SARS-CoV-2 infection rate,[2],101% (inactive)
O[C@H]1[C@H]2[C@H](O)CCCN2C[C@H]1O [swainsonine] (10 µM),morphology score,[1],-0.0751
same,SARS-CoV-2 infection rate,[2],97% (inactive)
Cc1cccc(NC(=O)c2ccc(C(F)(F)F)cc2C(=O)O)n1 (10 µM),morphology score,[1],-0.208
same,SARS-CoV-2 infection rate,[2],109% (inactive)
O=C(NCc1ccccc1)c1csc(Nc2ccncn2)n1 [thiazovivin] (0.833333 µM),morphology score,[1],0.654
same,SARS-CoV-2 infection rate,[2],99% (inactive)
CCN1/C(=C/C(C)=O)Sc2ccc(OC)cc21 (10 µM),morphology score,[1],-0.0524
same,SARS-CoV-2 infection rate,[2],108% (inactive)
O=C(O)COc1nn(Cc2ccccc2)c2ccccc12 [bendazac] (10 µM),morphology score,[1],-0.0178
same,SARS-CoV-2 infection rate,[2],102% (inactive)
CNC(=N)NC(=O)Nc1c(C)cccc1C [lidamidine] (10 µM),morphology score,[1],-0.327
same,SARS-CoV-2 infection rate,[2],118% (inactive)
CCCCCCCCCCCCCCCCOP(=O)([O-])OCC[N+](C)(C)C [miltefosine] (0.833333 µM),morphology score,[1],0.182
same,SARS-CoV-2 infection rate,[2],94.5% (inactive)
C[C@]12CCC(=O)C=C1[C@@H]1C[C@@H]1[C@H]1[C@@H]3[C@@H]4C[C@@H]4[C@@]4(CCC(=O)O4)[C@@]3(C)CC[C@@H]12 [drospirenone] (10 µM),morphology score,[1],0.176
same,SARS-CoV-2 infection rate,[2],101% (inactive)
COc1ccc([C@]2(C#N)CC[C@@H](C(=O)O)CC2)cc1OC1CCCC1 [cilomilast] (10 µM),morphology score,[1],0.246
same,SARS-CoV-2 infection rate,[2],104% (inactive)
O[C@@H](CN1CCC(Cc2ccc(F)cc2)CC1)c1ccc(Cl)cc1 (racemic) [eliprodil] (10 µM),morphology score,[1],0.218
same,SARS-CoV-2 infection rate,[2],87% (inactive)
CCOC(=O)[C@H](CCc1ccccc1)N[C@@H](C)C(=O)N1CCC[C@H]1C(=O)O [enalapril] (10 µM),morphology score,[1],0.198
same,SARS-CoV-2 infection rate,[2],96.5% (inactive)
CC1(C)CCC(C)(C)c2c1cc(C(=O)Nc1cc(F)c(C(=O)O)c(F)c1)c(O)c2Cl (10 µM),morphology score,[1],-0.137
same,SARS-CoV-2 infection rate,[2],110% (inactive)
COC(=O)c1ccc2c(c1)nc(NC(=O)c1ccccc1)n2CCCc1ccccc1 (10 µM),morphology score,[1],0.0334
same,SARS-CoV-2 infection rate,[2],94.5% (inactive)
Cc1nc(-c2cn3c(n2)-c2ccc(-c4cnn(C(C)(C)C(N)=O)c4)cc2OCC3)n(C(C)C)n1 [taselisib] (0.833333 µM),morphology score,[1],-0.0504
same,SARS-CoV-2 infection rate,[2],98.5% (inactive)
COc1cc2c(c(OC)c1OC)-c1c(cc3c(c1OC)OCO3)CC(C)C(C)C2 (stereo unspecified) [schisandrin-B] (10 µM),morphology score,[1],0.244
same,SARS-CoV-2 infection rate,[2],99.5% (inactive)
O=C(OC[C@H]1O[C@@H](OC(=O)c2cc(O)c(O)c(OC(=O)c3cc(O)c(O)c(O)c3)c2)[C@H](OC(=O)c2cc(O)c(O)c(OC(=O)c3cc(O)c(O)c(O)c3)c2)[C@@H](OC(=O)c2cc(O)c(O)c(OC(=O)c3cc(O)c(O)c(O)c3)c2)[C@@H]1OC(=O)c1cc(O)c(O)c(OC(=O)c2cc(O)c(O)c(O)c2)c1)c1cc(O)c(O)c(OC(=O)c2cc(O)c(O)c(O)c2)c1 [tannic-acid] (10 µM),morphology score,[1],-0.112
same,SARS-CoV-2 infection rate,[2],114% (inactive)
CC#C[C@@H](CC(=O)O)c1ccc(OCc2cccc(-c3ccc(C(F)(F)F)cc3)c2)cc1 (10 µM),morphology score,[1],0.0803
same,SARS-CoV-2 infection rate,[2],108% (inactive)
C#Cc1cccc2c1c(C(=O)c1ccc(Cn3c(C)nc4cnccc43)c(F)c1)cn2C(=O)N(C)C (10 µM),morphology score,[1],0.159
same,SARS-CoV-2 infection rate,[2],106% (inactive)
COc1cc(N)c(Cl)cc1C(=O)NC1CCN(Cc2ccccc2)CC1 [clebopride] (10 µM),morphology score,[1],-0.0118
same,SARS-CoV-2 infection rate,[2],110% (inactive)
Cc1[nH]cnc1CN1CCc2c(c3ccccc3n2C)C1=O [alosetron] (10 µM),morphology score,[1],-0.0421
same,SARS-CoV-2 infection rate,[2],98% (inactive)
N#Cc1ccccc1-c1cc(-c2ccccn2)cn(-c2ccccc2)c1=O [Perampanel] (10 µM),morphology score,[1],0.11
same,SARS-CoV-2 infection rate,[2],90.5% (inactive)
CCN(Cc1ccncc1)C(=O)C(CO)c1ccccc1 (stereo unspecified) [tropicamide] (10 µM),morphology score,[1],-0.0682
same,SARS-CoV-2 infection rate,[2],104% (inactive)
CN1CCCN(C(c2ccccc2)c2ccc(Cl)cc2)CC1 (stereo unspecified) [homochlorcyclizine] (10 µM),morphology score,[1],0.29
same,SARS-CoV-2 infection rate,[2],59.5% (active)
Cc1c(C)c(NCC(=O)N(C)C2CCN(Cc3ccc(C(N)=O)cc3)CC2)c(C)c(C)c1N (10 µM),morphology score,[1],0.211
same,SARS-CoV-2 infection rate,[2],91% (inactive)
Clc1ccc(C(Cn2ccnc2)OCc2ccc(Sc3ccccc3)cc2)c(Cl)c1 (stereo unspecified) [fenticonazole] (10 µM),morphology score,[1],-0.0119
same,SARS-CoV-2 infection rate,[2],114% (inactive)
CC(C)CC(N)=O [isovaleramide] (10 µM),morphology score,[1],0.0817
same,SARS-CoV-2 infection rate,[2],104% (inactive)
O=c1oc2ccccc2c(O)c1Cc1c(O)c2ccccc2oc1=O [dicoumarol] (10 µM),morphology score,[1],0.0403
same,SARS-CoV-2 infection rate,[2],108% (inactive)
Ic1cncc(OC[C@@H]2CCN2)c1 (10 µM),morphology score,[1],0.114
same,SARS-CoV-2 infection rate,[2],101% (inactive)
Cc1ccc(Nc2c(F)cccc2Cl)c(CC(=O)O)c1 [lumiracoxib] (10 µM),morphology score,[1],0.182
same,SARS-CoV-2 infection rate,[2],109% (inactive)
N#Cc1c(N)nc(SCC(N)=O)c(C#N)c1-c1ccc(OCC2CC2)cc1 (10 µM),morphology score,[1],-0.0282
same,SARS-CoV-2 infection rate,[2],108% (inactive)
O=C(O)CSCC(=O)NC1CCSC1=O (stereo unspecified) [erdosteine] (10 µM),morphology score,[1],-0.0411
same,SARS-CoV-2 infection rate,[2],104% (inactive)
C=C1C(=O)O[C@@H]2[C@H]3O[C@]3(C)CC/C=C(\C)CC[C@@H]12 [parthenolide-(alternate-stereo)] (0.833333 µM),morphology score,[1],0.111
same,SARS-CoV-2 infection rate,[2],106% (inactive)
CCCCN1CCCCC1C(=O)Nc1c(C)cccc1C (stereo unspecified) [bupivacaine] (10 µM),morphology score,[1],0.0282
same,SARS-CoV-2 infection rate,[2],110% (inactive)
O=C(O)[C@H](CC(=O)N1C[C@H]2CCCC[C@H]2C1)Cc1ccccc1 [mitiglinide] (10 µM),morphology score,[1],0.0871
same,SARS-CoV-2 infection rate,[2],108% (inactive)
